About 2,000 (36%) of roughly 5,500 compounds were called active. Roughly 18% stayed inconclusive and do not appear here. Cut-off read from the data, not from the text of the source: active = normalized growth mostly below about 0.91 (no sharp cut-off); inconclusive = no clear call, values can overlap the other calls; inactive = mostly above about 0.92. The list shows a part of the results.
Assay: chemical genetic growth profiling, strain panel (AID 1159580);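 note: tested at 20 µM; growth read once vehicle control cultures reached saturation at 30 °C; 1 = growth at the plate median or of vehicle wells; lower values mean less growth of the strain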
Conditions: growth OD

Measured: normalized growth

CC12CCC3C(CC=C4CC(O)CCC43C)C1CCC2=O (centres undefined)
inactive: S. cerevisiae deletion strains, locus YKL068W, stronger effect = lower value 1.02 | S. cerevisiae deletion strains, locus YKL085W, strain MDH1 (second series), stronger effect = lower value 0.983 | S. cerevisiae deletion strains, locus YKL085W, strain MDH1, stronger effect = lower value 0.983 | S. cerevisiae deletion strains, locus YKL190W, strain CNB1, stronger effect = lower value 0.929 | S. cerevisiae deletion strains, locus YKR001C, strain vps1, stronger effect = lower value 1.01 | S. cerevisiae deletion strains, locus YKR026C, strain gcn3, stronger effect = lower value 1.03 | S. cerevisiae deletion strains, locus YKR091W, strain srl3, stronger effect = lower value 1.02 | S. cerevisiae deletion strains, locus YLL041C, strain sdh2, stronger effect = lower value 0.999 | S. cerevisiae deletion strains, locus YLR058C, strain SHM2, stronger effect = lower value 0.908 | S. cerevisiae deletion strains, locus YLR102C, strain apc9, stronger effect = lower value 1.02 | S. cerevisiae deletion strains, locus YLR258W, strain gsy2, stronger effect = lower value 0.939 | S. cerevisiae deletion strains, locus YLR330W, strain CHS5, stronger effect = lower value 0.929 | S. cerevisiae deletion strains, locus YLR342W, strain FKS1, stronger effect = lower value 0.932 | S. cerevisiae deletion strains, locus YLR357W, strain rsc2, stronger effect = lower value 1.1 | S. cerevisiae deletion strains, locus YLR370C, strain arc18, stronger effect = lower value 0.993 | S. cerevisiae deletion strains, locus YLR371W, strain rom2, stronger effect = lower value 1.07 | S. cerevisiae deletion strains, locus YLR384C, strain iki3, stronger effect = lower value 1.03 | S. cerevisiae deletion strains, locus YML016C, strain PPZ1, stronger effect = lower value 0.979 | S. cerevisiae deletion strains, locus YML120C, strain ndi1, stronger effect = lower value 0.92 | S. cerevisiae deletion strains, locus YML124C, strain tub3, stronger effect = lower value 1 | S. cerevisiae deletion strains, locus YMR078C, strain ctf18, stronger effect = lower value 1.02 | S. cerevisiae deletion strains, locus YMR125W, strain sto1, stronger effect = lower value 0.971 | S. cerevisiae deletion strains, locus YMR129W, stronger effect = lower value 0.975 | S. cerevisiae deletion strains, locus YMR223W, strain ubp8, stronger effect = lower value 0.946 | S. cerevisiae deletion strains, locus YMR231W, strain pep5, stronger effect = lower value 0.989 | S. cerevisiae deletion strains, locus YMR263W, strain SAP30, stronger effect = lower value 0.976 | S. cerevisiae deletion strains, locus YMR307W, strain GAS1, stronger effect = lower value 1.11 | S. cerevisiae deletion strains, locus YNL067W, strain RPL9B, stronger effect = lower value 0.917 | S. cerevisiae deletion strains, locus YNL153C, strain GIM3, stronger effect = lower value 0.887 | S. cerevisiae deletion strains, locus YNL233W, strain BNI4, stronger effect = lower value 0.889 | S. cerevisiae deletion strains, locus YNL250W, strain rad50, stronger effect = lower value 0.947 | S. cerevisiae deletion strains, locus YNL271C, strain bni1, stronger effect = lower value 0.993 | S. cerevisiae deletion strains, locus YNL298W, strain CLA4, stronger effect = lower value 0.929 | S. cerevisiae deletion strains, locus YNL322C, strain KRE1 (second series), stronger effect = lower value 1.01 | S. cerevisiae deletion strains, locus YNR049C, strain mso1, stronger effect = lower value 1.01 | S. cerevisiae deletion strains, locus YOL006C, strain TOP1, stronger effect = lower value 0.572 | S. cerevisiae deletion strains, locus YOL012C, strain htz1 1.48 | S. cerevisiae deletion strains, locus YOR061W, strain CKA2, stronger effect = lower value 0.907 | S. cerevisiae deletion strains, locus YOR069W, strain VPS5, stronger effect = lower value 0.962 | S. cerevisiae deletion strains, locus YOR080W, strain dia2, stronger effect = lower value 0.974 | S. cerevisiae deletion strains, locus YOR106W, strain vam3, stronger effect = lower value 0.89 | S. cerevisiae deletion strains, locus YOR136W, strain idh2, stronger effect = lower value 1.01 | S. cerevisiae deletion strains, locus YOR144C, strain elg1, stronger effect = lower value 0.987 | S. cerevisiae deletion strains, locus YOR265W, strain rbl2, stronger effect = lower value 0.969 | S. cerevisiae deletion strains, locus YOR316C, strain cot1, stronger effect = lower value 1.04 | S. cerevisiae deletion strains, locus YPL240C, strain hsp82, stronger effect = lower value 1.01 | S. cerevisiae deletion strains, locus YPL241C, strain CIN2, stronger effect = lower value 1.02 | S. cerevisiae deletion strains, locus YPR119W, strain clb2, stronger effect = lower value 1.05 | S. cerevisiae deletion strains, locus YPR141C, strain kar3, stronger effect = lower value 1.06 | S. cerevisiae deletion strains, locus YPR167C, strain met16, stronger effect = lower value 0.928
active: S. cerevisiae deletion strains, locus YKL009W, strain mrt4, stronger effect = lower value 0.868 | S. cerevisiae deletion strains, locus YKL160W, strain elf1, stronger effect = lower value 0.858 | S. cerevisiae deletion strains, locus YLL001W, strain dnm1, stronger effect = lower value 0.902 | S. cerevisiae deletion strains, locus YLL026W, stronger effect = lower value 0.88 | S. cerevisiae deletion strains, locus YLR027C, strain aat2, stronger effect = lower value 0.849 | S. cerevisiae deletion strains, locus YLR039C, strain RIC1, stronger effect = lower value 0.516 | S. cerevisiae deletion strains, locus YLR221C, strain rsa3, stronger effect = lower value 0.779 | S. cerevisiae deletion strains, locus YLR262C, strain YPT6 (second series), stronger effect = lower value 0.441 | S. cerevisiae deletion strains, locus YLR268W, strain sec22, stronger effect = lower value 0.882 | S. cerevisiae deletion strains, locus YLR320W, strain mms22, stronger effect = lower value 0.429 | S. cerevisiae deletion strains, locus YLR342W, strain FKS1 (second series), stronger effect = lower value 0.781 | S. cerevisiae deletion strains, locus YLR418C, strain cdc73, stronger effect = lower value 0.766 | S. cerevisiae deletion strains, locus YML032C, strain rad52, stronger effect = lower value 0.855 | S. cerevisiae deletion strains, locus YMR058W, strain fet3, stronger effect = lower value 0.885 | S. cerevisiae deletion strains, locus YMR205C, strain PFK2, stronger effect = lower value 0.811 | S. cerevisiae deletion strains, locus YNL071W, strain lat1, stronger effect = lower value 0.513 | S. cerevisiae deletion strains, locus YNL209W, strain ssb2, stronger effect = lower value 0.927 | S. cerevisiae deletion strains, locus YNL248C, strain rpa49, stronger effect = lower value 0.777 | S. cerevisiae deletion strains, locus YNL307C, strain MCK1, stronger effect = lower value 0.707 | S. cerevisiae deletion strains, locus YNL322C, strain KRE1, stronger effect = lower value 0.924 | S. cerevisiae deletion strains, locus YNR052C, strain pop2, stronger effect = lower value 0.861 | S. cerevisiae deletion strains, locus YOL147C, strain pex11, stronger effect = lower value 0.91 | S. cerevisiae deletion strains, locus YOR001W, strain rrp6, stronger effect = lower value 0.8 | S. cerevisiae deletion strains, locus YOR070C, strain gyp1, stronger effect = lower value 0.81 | S. cerevisiae deletion strains, locus YOR083W, strain WHI5, stronger effect = lower value 0.86 | S. cerevisiae deletion strains, locus YOR184W, strain ser1, stronger effect = lower value 0.694 | S. cerevisiae deletion strains, locus YOR270C, strain vph1, stronger effect = lower value 0.578 | S. cerevisiae deletion strains, locus YOR290C, strain snf2, stronger effect = lower value 0.848 | S. cerevisiae deletion strains, locus YPL051W, strain arl3, stronger effect = lower value 0.861 | S. cerevisiae deletion strains, locus YPL078C, strain atp4, stronger effect = lower value 0.864 | S. cerevisiae deletion strains, locus YPL106C, strain sse1, stronger effect = lower value 1.27 [resistant] | S. cerevisiae deletion strains, locus YPR163C, strain tif3, stronger effect = lower value 0.893 | S. cerevisiae deletion strains, strain wtn01, stronger effect = lower value 0.854 | S. cerevisiae strains, strain wild type, stronger effect = lower value 0.877
